TNAP inh pNP: human TNAP inhibition, p-nitrophenol detection. purified TNAP, pNPP hydrolysis, absorbance 405 nm. inhibition, % at 20 µM. 21,000 tested, under 10 active;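 further: 0% = DMSO only wells and 100% = 1 mM levamisole wells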
Target sequence (P05186 whole entry, looked up): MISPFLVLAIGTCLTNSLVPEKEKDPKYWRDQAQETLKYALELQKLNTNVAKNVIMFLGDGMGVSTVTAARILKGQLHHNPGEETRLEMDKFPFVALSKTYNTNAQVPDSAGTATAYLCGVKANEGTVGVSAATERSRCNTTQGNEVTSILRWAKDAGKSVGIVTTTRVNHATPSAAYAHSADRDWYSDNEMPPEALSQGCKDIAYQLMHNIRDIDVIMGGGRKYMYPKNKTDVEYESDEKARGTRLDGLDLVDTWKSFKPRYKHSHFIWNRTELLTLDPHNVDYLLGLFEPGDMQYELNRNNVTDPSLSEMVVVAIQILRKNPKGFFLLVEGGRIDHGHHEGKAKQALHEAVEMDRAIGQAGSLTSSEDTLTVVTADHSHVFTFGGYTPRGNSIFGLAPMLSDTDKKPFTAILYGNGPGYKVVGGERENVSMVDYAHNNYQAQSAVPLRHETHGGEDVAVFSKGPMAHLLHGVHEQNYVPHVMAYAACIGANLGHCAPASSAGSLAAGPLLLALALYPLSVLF
TNAP Pi inh: human TNAP inhibition, phosphate detection; AID 614; 21,000 tested, under 10 active; inhibition, % at 20 µM; purified TNAP, pNPP, malachite green phosphate absorbance; P05186
Active calls of the source: *. A selection follows.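 How the source made its calls: active means inhibition above 50% at the 20 µM single-dose screen; inactive means the rest.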

SMILES	TNAP inh pNP	TNAP Pi inh
c1ccc(-c2nc(NCc3cccnc3)c3oc4ccccc4c3n2)cc1	7.6	13.6
Cn1c(O)c(C=Nc2ccc(Cc3ccncc3)cc2)c(=O)n(C)c1=O	0.0	0.0
COCCNc1cc(C)nc2c3c(C)cc(C)nc3nn12	3.3	6.8
O=C(C1Cc2ccccc2CN1S(=O)(=O)c1cccs1)N1CCCCCC1 (centres undefined)	2.2	8.8
CCOC(=O)N1CCN(C(=O)CSc2ccccc2)CC1	5.0	7.8
COc1c(S(=O)(=O)N2CCCCC2)ccc2c(S(=O)(=O)N3CCCCC3)cccc12	7.9	-6.6
O=C(CN1CCC(NC(=O)Nc2ccccc2-c2ccccc2)CC1)NCc1ccco1	1.3	4.7
Cc1ccccc1NC(=O)Cc1nc(CSc2nnc(C3CCCCC3)n2N)cs1	5.4	7.4
O=C(OCC(F)(F)C(F)F)c1ccccc1C(=O)Oc1ccc(F)cc1F	-1.3	-16.7
C=CCn1c(N)c(-c2nc3ccccc3n2C)sc1=S	2.0	1.5
CCOC(=O)c1c(C)[nH]c(NC(=O)N2CCOCC2)c1C	3.8	8.5
c1ccc(-n2c(Cc3cccnc3)nc3cnccc32)cc1	-6.6	-7.6
CCOC(=O)C1CCN(C(=O)C2CCCCC2)CC1	6.5	4.3
CCCCCCSC1=C(C#N)C(c2ccc(O)cc2)CC(=O)N1 (centres undefined)	-4.8	0.7
CS(=O)(=O)Nc1ccc(N2CCCCC2)c(Cl)c1	3.3	5.7
CCOC(=O)c1cnc(SCc2nc(N)nc(Nc3ccc(C)cc3)n2)nc1N	5.0	12.8
CCCn1c(=O)c(C(=O)Nc2nnc(CC)s2)c(O)c2ccccc21	6.5	8.3
O=C(CSc1nnc(-c2ccco2)n1Cc1ccco1)N1CCOCC1	-1.0	5.0
CCCC(C(=O)NCc1ccco1)N(C(=O)CNS(=O)(=O)c1ccccc1)c1ccccc1OC (centres undefined)	-5.3	5.3
COCCn1c(SCC#N)nnc1-c1ccc2c(c1)OCO2	7.1	1.8
COc1ccc(CCN2C(=O)CC(Sc3ncccc3C(=O)O)C2=O)cc1OC (centres undefined)	3.0	-0.1
Fc1ccc(N2CCN(C(c3cccs3)c3nnnn3C3CCCC3)CC2)cc1 (centres undefined)	3.4	12.0
CC1CCc2nc(NC(=O)CSc3nc4ccccc4o3)sc2C1 (centres undefined)	2.7	10.6
CSc1nsc(SCc2ccc(F)cc2)n1	4.7	-1.6
O=C(O)C1C2C=CC(O2)C1C(=O)NCCC1=CCCCC1 (centres undefined)	-1.2	7.4
SMILES	TNAP inh pNP	TNAP Pi inh
COc1ccc(Cl)c(S(=O)(=O)N2CCCC2)c1	0.6	8.0
CC1(C)Cc2c(C#N)c(SCCC#N)nc(N3CCOCC3)c2CS1	4.6	7.3
O=C(COc1ccccc1)Nn1cnc2ccccc21	4.3	19.2
Cc1cccc2cc(C#N)c(NCCNS(=O)(=O)c3ccc4c(c3)OCCO4)nc12	-1.1	-16.1
COc1cc(C)nc(Oc2ccc(OCCOc3ccc(C)cc3)nn2)n1	1.3	6.7
CN(C)CCCN1C(=O)C(=O)/C(=C(/O)c2ccc3c(c2)OCO3)C1c1ccccn1 (centres undefined)	-1.7	5.7
Cc1ccc(=O)n(C(C(=O)NCc2ccco2)C(=O)c2ccc(F)cc2)c1 (centres undefined)	-1.2	9.1
CC1(c2ccc(Cl)cc2)NC(=O)N(CC(=O)N2CCCC2)C1=O (centres undefined)	-9.0	-3.8
Cc1oc(C)c2c(=O)ccc3c(c12)OC(N)=C(C#N)C3c1ccc(F)cc1 (centres undefined)	8.0	-3.3
Cc1cccc2cc(COC(=O)C3CCCCC3)c(=O)[nH]c12	4.2	8.0
Cc1cc(C)nc(Sc2c(C)nn(-c3ccccc3)c2C)n1	4.4	5.5
Nc1nc(-c2cccnc2)nn1C(=O)c1ccco1	0.7	7.7
CCOC(=O)N1CCC2(CC1)C(C#N)=C(N)Oc1c2c(C)nn1-c1cccc(Cl)c1	-34.9	-43.9
Cc1noc(C)c1CSc1ccccc1C(=O)Nc1nccs1	3.3	-20.9
CC(C)(C)NC(=O)c1ccccc1-c1nc(-c2ccccc2Cl)no1	2.6	8.6
CCCCc1ccc(C2C(C#N)=C(N)SC(N)=C2C#N)s1	-14.0	-2.5
Cc1cc(C(=O)OCC(=O)N2CCN(c3ccccc3)CC2)c2ccccc2n1	3.3	-3.5
O=C(OCc1nc2ccc(Cl)cc2n1CCO)c1ccc2c(c1)OCO2	0.4	6.6
Cc1ccc(NC(C(N)=O)c2c(C)[nH]c(=O)[nH]c2=O)cc1 (centres undefined)	-7.4	-1.4
Cc1cc2nc(NC3=NCN(Cc4ccc5c(c4)OCO5)CN3)nc(C)c2cc1C	4.1	11.8
CN(C)CCCOC(=O)Cc1ccc(Cl)cc1	6.3	7.1
C=CCn1c(SCC(=O)OC)nc2sc3c(c2c1=O)CCN(C)C3	2.1	6.5
COc1ccc(C2(C(=O)NCCCN3CCOCC3)CCOCC2)cc1	6.1	8.4
O=C(NCC1CCCO1)C1CCN(C(=O)c2ccc(Br)cc2)CC1 (centres undefined)	-0.9	-1.7
COc1ccc(CCN2C(=O)CC(C(N)=O)SC2=Nc2ccccc2)cc1OC (centres undefined)	5.5	-19.9
SMILES	TNAP inh pNP	TNAP Pi inh
Cn1c(=O)c2c(nc(Oc3ccc(-c4ccccc4)cc3)n2C)n(C)c1=O	0.4	15.1
CN(C)CCCN(CCCNC(=O)/C=N/O)Cc1ccccc1	4.5	6.7
COc1ccc(OC)c(NC(=O)C2C3C=CC(C3)C2C(=O)NCc2ccccn2)c1 (centres undefined)	9.7	0.5
COc1ccc(S(=O)(=O)N(C)c2c(C)n(C)n(-c3ccccc3)c2=O)cc1OC	-6.9	0.6
Cc1nn(C)c(C)c1NC(=O)c1ccc(S(=O)(=O)N(C)C)cc1	1.5	12.8
Cn1c(SCC(=O)NCc2ccc3c(c2)OCO3)nnc1C1COc2ccccc2O1 (centres undefined)	5.8	13.2
OCc1csc(=Nc2ccccc2)n1-c1ccccc1	-5.5	2.0
O=C1c2oc3ccc(F)cc3c(=O)c2C(c2ccccc2)N1CC1CCCO1 (centres undefined)	-0.1	11.0
O=C(CN1CCN(C2CCCCC2)CC1)NCCC1=CCCCC1	5.0	11.1
Cn1c(SC/C=C/c2ccccc2)nnc1-c1ccco1	0.5	7.3
COC(=O)c1cc(Br)c(=O)n(-c2cc(C)on2)c1	6.5	-3.9
CCn1c(SCC(=O)OC2CCCCC2)nnc1-c1ccncc1	0.0	0.0
CCOCCCNS(=O)(=O)c1ccc(NC(=O)c2ccccc2)cc1	-0.1	4.6
COC(=O)c1ccc(C(=O)OC)c(NC(=O)c2cc3ccccc3o2)c1	2.2	8.7
Cc1cc(C(c2nnnn2Cc2ccccc2)N2CCOCC2)c(C)n1-c1ccc2c(c1)OCO2 (centres undefined)	4.3	12.1
CC1(C)CC(=O)C(C=NCCN2CCN(C(=O)C34CC5CC(CC(C5)C3)C4)CC2)=C(O)C1	1.0	6.7

Compound activity as filed in PubChem.
